# Assay results as given in the supplement of paper PMC8728848.
# Many of the other results were omitted from the sample, so the strongest signals are more common in it than they were.
# Columns and labels:
# Assay in all cases: glycan array binding signal (z-score within array); higher = stronger binding
# Conditions in all cases: glycan notation: IUPAC condensed, linker removed
# [1] = target: Fuc(a1-2)Gal(b1-3)[Fuc(a1-4)]GlcNAc(b1-2)Man(a1-3)[Fuc(a1-2)Gal(b1-3)[Fuc(a1-4)]GlcNAc(b1-2)Man(a1-3)]Man(b1-4)GlcNAc(b1-4)GlcNAc
# Summary of the method: (§1)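 The Consortium for Functional Glycomics database supplied 3228 glycan arrays, of which those lacking an available protein sequence were dropped. The binding signal, a within-array Z-score, was averaged across arrays of the same protein sequence and across linkers. Negative scores can be read as non-binding.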
# [2] = target: Fuc(a1-2)Gal(b1-4)Fuc(a1-3)]GlcNAc(b1-2)Man(a1-3)[Fuc(a1-2)Gal(b1-4)[Fuc(a1-3)]GlcNAc(b1-2)Man(a1-6)]Man(b1-4)GlcNAc(b1-4)GlcNAc
# Summary of the method: as §1
# [3] = target: Fuc(a1-2)Gal(b1-4)GlcNAc(b1-3)[Fuc(a1-3)[Gal(b1-4)]GlcNAc(b1-6)]Gal(b1-4)Glc
# Summary of the method: as §1
# [4] = target: Fuc(a1-2)Gal(b1-4)GlcNAc6S
# Summary of the method: as §1
# [5] = target: Fuc(a1-2)Gal(b1-4)[Fuc(a1-3)]GlcNAc(b1-3)GalNAc
# Summary of the method: as §1
# [6] = target: Fuc(a1-2)[Gal(a1-3)]Gal(b1-4)[Fuc(a1-3)]Glc
# Summary of the method: as §1
# [7] = target: Fuc(a1-2)[GalNAc(a1-3)]Gal(b1-3)GlcNAc(b1-2)Man(a1-3)[Fuc(a1-2)[GalNAc(a1-3)]Gal(b1-3)GlcNAc(b1-2)Man(a1-6)]Man(b1-4)GlcNAc(b1-4)[Fuc(a1-6)]GlcNAc
# Summary of the method: as §1
# [8] = target: Fuc(a1-2)[GalNAc(a1-3)]Gal(b1-4)GlcNAc
# Summary of the method: as §1
# [9] = target: Gal(a1-3)Gal(b1-3)GlcNAc
# Summary of the method: as §1
# [10] = target: Gal(a1-4)Gal(b1-4)Glc
# Summary of the method: as §1
# [11] = target: Gal(a1-4)Gal(b1-4)GlcNAc(b1-2)Man(a1-3)[Gal(a1-4)Gal(b1-4)GlcNAc(b1-2)Man(a1-6)]Man(b1-4)GlcNAc(b1-4)GlcNAc
# Summary of the method: as §1
# [12] = target: Gal(b1-3)[Fuc(a1-4)]GlcNAc(b1-2)Man
# Summary of the method: as §1
# [13] = target: Gal(b1-4)Gal
# Summary of the method: as §1
# [14] = target: Gal(b1-4)GlcNAc(a1-6)Gal(b1-4)GlcNAc
# Summary of the method: as §1
# [15] = target: Gal(b1-4)GlcNAc(b1-2)Man(a1-3)[Gal(b1-4)GlcNAc(b1-2)Man(a1-6)]Man(b1-4)GlcNAc(b1-4)GlcNAc
# Summary of the method: as §1
# [16] = target: Gal(b1-4)GlcNAc(b1-2)Man(a1-6)Man(b1-4)GlcNAc(b1-4)GlcNAc
# Summary of the method: as §1
# [17] = target: Gal(b1-4)GlcNAc(b1-3)Gal(b1-4)Glc
# Summary of the method: as §1
# [18] = target: Gal(b1-4)GlcNAc(b1-3)Gal(b1-4)GlcNAc(b1-2)Man(a1-3)[Gal(b1-4)GlcNAc(b1-3)Gal(b1-4)GlcNAc(b1-2)Man(a1-6)]Man(b1-4)GlcNAc(b1-4)GlcNAc
# Summary of the method: as §1
# [19] = target: Gal(b1-4)GlcNAc(b1-3)[Fuc(a1-3)GlcNAc(b1-6)]Gal(b1-4)Glc
# Summary of the method: as §1
# [20] = target: Gal3S4S(b1-4)GlcNAc
# Summary of the method: as §1
# [21] = target: Gal3S6S(b1-4)GlcNAc6S
# Summary of the method: as §1
# [22] = target: Gal6S(b1-3)GlcNAc
# Summary of the method: as §1
# [23] = target: GalNAc(b1-3)Gal(a1-4)Gal(b1-4)GlcNAc
# Summary of the method: as §1
# [24] = target: GalNAc(b1-3)GlcNAc
# Summary of the method: as §1
# [25] = target: GalNAc(b1-4)Gal(b1-4)Glc
# Summary of the method: as §1
# [26] = target: GalNAc3S(b1-4)GlcNAc
# Summary of the method: as §1
# [27] = target: GalNAc3S(b1-4)[Fuc(a1-3)]GlcNAc
# Summary of the method: as §1
# [28] = target: GalNAc4S6S(b1-4)GlcNAc
# Summary of the method: as §1
# [29] = target: GlcNAc(b1-2)Man(a1-3)[GlcNAc(b1-2)Man(a1-6)]Man(b1-4)GlcNAc(b1-4)[Fuc(a1-6)]GlcNAc
# Summary of the method: as §1
# [30] = target: GlcNAc(b1-2)[GlcNAc(b1-4)]Man(a1-3)[GlcNAc(b1-4)][GlcNAc(b1-2)Man(a1-6)]Man(b1-4)GlcNAc(b1-4)GlcNAc
# Summary of the method: as §1
# [31] = target: GlcNAc(b1-3)Gal(b1-4)GlcNAc
# Summary of the method: as §1
# [32] = target: GlcNAc(b1-3)Gal(b1-4)GlcNAc(b1-3)Gal(b1-4)GlcNAc(b1-3)Gal(b1-4)GlcNAc(b1-3)Gal(b1-4)GlcNAc(b1-2)[GlcNAc(b1-3)Gal(b1-4)GlcNAc(b1-3)Gal(b1-4)GlcNAc(b1-3)Gal(b1-4)GlcNAc(b1-3)Gal(b1-4)GlcNAc(b1-6)]Man(a1-6)[GlcNAc(b1-3)Gal(b1-4)GlcNAc(b1-3)Gal(b1-4)GlcNAc(b1-3)Gal(b1-4)GlcNAc(b1-3)Gal(b1-4)GlcNAc(b1-2)Man(a1-3)]Man(b1-4)GlcNAc(b1-4)[Fuc(a1-6)]GlcNAc
# Summary of the method: as §1
# [33] = target: GlcNAc(b1-4)Gal(b1-4)GlcNAc
# Summary of the method: as §1
# [34] = target: GlcNAc(b1-6)GalNAc
# Summary of the method: as §1
# [35] = target: Man(a1-2)Man(a1-3)[Man(a1-6)]Man(a1-6)[Man(a1-2)Man(a1-3)]Man(b1-4)GlcNAc(b1-4)GlcNAc
# Summary of the method: as §1
# [36] = target: Neu5Ac(a2-3)Gal(b1-3)[Fuc(a1-4)]GlcNAc
# Summary of the method: as §1
# [37] = target: Neu5Ac(a2-3)Gal(b1-4)[Fuc(a1-3)]GlcNAc
# Summary of the method: as §1
# [38] = target: Neu5Ac(a2-3)Gal(b1-4)[Fuc(a1-3)]GlcNAc(b1-6)[Neu5Ac(a2-3)Gal(b1-3)]GalNAc
# Summary of the method: as §1
# [39] = target: Neu5Ac(a2-6)Gal
# Summary of the method: as §1
# [40] = target: Neu5Ac(a2-6)Gal(b1-4)GlcNAc(b1-2)Man(a1-3)Man(b1-4)GlcNAc(b1-4)GlcNAc
# Summary of the method: as §1
# [41] = target: Neu5Ac(a2-6)Gal(b1-4)GlcNAc(b1-2)Man(a1-6)[Gal(b1-4)GlcNAc(b1-2)Man(a1-3)]Man(b1-4)GlcNAc(b1-4)GlcNAc
# Summary of the method: as §1
# [42] = target: Neu5Ac(a2-6)Gal(b1-4)GlcNAc(b1-3)Gal(b1-4)GlcNAc(b1-3)Gal(b1-4)GlcNAc(b1-2)Man(a1-3)[Neu5Ac(a2-6)Gal(b1-4)GlcNAc(b1-3)Gal(b1-4)GlcNAc(b1-3)Gal(b1-4)GlcNAc(b1-2)Man(a1-6)]GalNAc
# Summary of the method: as §1
# [43] = target: Neu5Ac(a2-6)Gal(b1-4)GlcNAc(b1-3)Gal(b1-4)GlcNAc(b1-6)[Gal(b1-3)]GalNAc
# Summary of the method: as §1
# [44] = target: Neu5Ac(a2-6)Gal(b1-4)GlcNAc(b1-3)[Neu5Ac(a2-6)Gal(b1-4)GlcNAc(b1-6)]GalNAc
# Summary of the method: as §1
# [45] = target: Neu5Ac(a2-6)Gal(b1-4)GlcNAc(b1-6)GalNAc
# Summary of the method: as §1
# [46] = target: Neu5Ac(a2-6)GlcNAc(b1-4)GlcNAc
# Summary of the method: as §1
# [47] = target: Neu5Ac(a2-8)Neu5Ac(a2-3)[GalNAc(b1-4)]Gal(b1-4)Glc
# Summary of the method: as §1
# [48] = target: Neu5Ac(a2-8)Neu5Ac(a2-8)Neu5Ac(a2-3)Gal(b1-4)Glc
# Summary of the method: as §1
# [49] = target: Neu5Ac(a2-8)Neu5Ac(a2-8)Neu5Ac(a2-8)Neu5Ac(a2-3)[GalNAc(b1-4)]Gal(b1-4)Glc
# Summary of the method: as §1
# [50] = target: Neu5Ac9Ac(a2-3)Gal(b1-3)GlcNAc
# Summary of the method: as §1
# [51] = target: Neu5Ac9Ac(a2-3)Gal(b1-4)GlcNAc
# Summary of the method: as §1
binder,measurement,setting,value
"CC1G-11630 (Coprinopsis cinerea), A8P462 (protein) MTTEAKIKLKAVVYWELVFDYDNSSNTGEITQSYTVKISQTSTRSTFASEVSTTTIDTLTKNNQEVDVGASYGAISANVSASWEHSEEVNNMLEKTTQTSTEDTYTVETEETRSYTIGPGGMLSLFQKHFSGPGMHVAFDVFTTDLELAKERTEIDIDVDVEAIRFVREIRVVYTDIMSEAPGDHVREINGKNPDINYGFNGKFVWLVPEQTRKTAQALTNVEFVSQAESDDRYWDLAAGAGGSNRYLIPVYDTNNKDKIYELALWRSDSYITHDKVKAAGWSGTTGDINSGRGGTYLNLVWKTRHAY",glycan array binding signal (z-score),[1],2.22
same,glycan array binding signal (z-score),[2],1.38
same,glycan array binding signal (z-score),[3],-0.581
same,glycan array binding signal (z-score),[4],0.388
same,glycan array binding signal (z-score),[5],0.411
same,glycan array binding signal (z-score),[6],-0.641
same,glycan array binding signal (z-score),[7],-0.174
same,glycan array binding signal (z-score),[8],-0.601
same,glycan array binding signal (z-score),[9],6.02
same,glycan array binding signal (z-score),[10],0.088
same,glycan array binding signal (z-score),[11],0.102
same,glycan array binding signal (z-score),[12],2.23
same,glycan array binding signal (z-score),[13],1.01
same,glycan array binding signal (z-score),[14],-0.631
same,glycan array binding signal (z-score),[15],-0.378
same,glycan array binding signal (z-score),[16],-0.208
same,glycan array binding signal (z-score),[17],-0.507
same,glycan array binding signal (z-score),[18],2.49
same,glycan array binding signal (z-score),[19],-0.538
same,glycan array binding signal (z-score),[20],3.27
same,glycan array binding signal (z-score),[21],2.52
same,glycan array binding signal (z-score),[22],-0.544
same,glycan array binding signal (z-score),[23],0.165
same,glycan array binding signal (z-score),[24],-0.463
same,glycan array binding signal (z-score),[25],1.99
same,glycan array binding signal (z-score),[26],-0.609
same,glycan array binding signal (z-score),[27],0.036
same,glycan array binding signal (z-score),[28],0.25
same,glycan array binding signal (z-score),[29],-0.33
same,glycan array binding signal (z-score),[30],-0.368
same,glycan array binding signal (z-score),[31],-0.538
same,glycan array binding signal (z-score),[32],5.85
same,glycan array binding signal (z-score),[33],-0.152
same,glycan array binding signal (z-score),[34],-0.182
same,glycan array binding signal (z-score),[35],-0.164
same,glycan array binding signal (z-score),[36],-0.138
same,glycan array binding signal (z-score),[37],-0.567
same,glycan array binding signal (z-score),[38],0.186
same,glycan array binding signal (z-score),[39],-0.074
same,glycan array binding signal (z-score),[40],-0.49
same,glycan array binding signal (z-score),[41],15.9
same,glycan array binding signal (z-score),[42],2.1
same,glycan array binding signal (z-score),[43],0.078
same,glycan array binding signal (z-score),[44],0.001
same,glycan array binding signal (z-score),[45],2.18
same,glycan array binding signal (z-score),[46],-0.717
same,glycan array binding signal (z-score),[47],0.069
same,glycan array binding signal (z-score),[48],-0.108
same,glycan array binding signal (z-score),[49],-0.33
same,glycan array binding signal (z-score),[50],0.279
same,glycan array binding signal (z-score),[51],-0.202
